{
  "source": "PubChem BioAssay",
  "note": "Activity calls are given as the source filed them. Unless noted, the rule behind the calls is not given here.",
  "data": [
    {"assay": "cell viability in Huh7 cells, primary screen, cytotoxicity control for HCV replication inhibitor project, CellTiter-Glo luminescence, basal, 48 h (AID 1143);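 note: Huh7 hepatoma cells carrying a hepatitis C replication reporter with no stimulus; test concentration not given here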", "conditions": "Huh7 HCV replicon, higher = more signal, called active from +8 up or from −8 down", "values": [
      {"compound": "O=C(OCc1ccccc1)C1=CCC2c3[nH]c4ccccc4c3C(=O)C1N2S(=O)(=O)c1ccccc1[N+](=O)[O-]", "note": "(configuration not stated)", "z-score": "-1.26 (inactive)"},
      {"compound": "CC(C)=CCN[C@H](CO)c1ccccc1", "z-score": "-3.85 (inactive)"},
      {"compound": "O=C(c1ccccc1)N1Cc2ccccc2C[C@@]2(COC(c3ccc(OCCCO)cc3)=N2)C1=O", "z-score": "-1.71 (inactive)"},
      {"compound": "COC(=O)[C@H](Cc1ccccc1)N1CC2=C[C@@H](C3CC3)n3c(=O)n(C)c(=O)n3[C@H]2[C@@H]1[C@@H](O)Cc1ccccc1", "z-score": "-1.18 (inactive)"},
      {"compound": "COc1ccc(C#Cc2ccc3c(c2)[C@]2(C(=O)N3)[C@H](C(=O)NC[C@H](O)c3ccccc3)[C@H]3C(=O)O[C@H](c4ccccc4)[C@H](c4ccccc4)N3[C@@H]2c2ccc(O)cc2)cc1", "z-score": "-2.62 (inactive)"},
      {"compound": "CC(C)C(=C=CC[C@@H](O)c1ccc(OCCO)cc1)C[C@@H](O)COCc1ccccc1", "z-score": "-2.24 (inactive)"},
      {"compound": "CCCCCN1CC=CC23O[C@@H]4C=CCCOC(=O)C4[C@H]2C(=O)N(CCCCCO)[C@@H]3C1=O", "note": "(some centres not stated)", "z-score": "0.477 (inactive)"},
      {"compound": "CN1C=C(C(=O)OCCS(C)(=O)=O)C(C(=O)OCCS(C)(=O)=O)=CC(c2ccc(CO)cc2)=CC1C1CC1", "note": "(configuration not stated)", "z-score": "-0.95 (inactive)"},
      {"compound": "COc1cc(C(O)C2C=CC3C(=O)NC(=O)C3N2Nc2ccccn2)cc(OC)c1OC", "note": "(configuration not stated)", "z-score": "0.969 (inactive)"},
      {"compound": "CN(C)CCCC[C@@H]1NC(=O)[C@H]2C[C@@H](C(=O)NCCCCCCN)[C@@H](c3ccc(O)cc3)N2C1=O", "z-score": "0.181 (inactive)"},
      {"compound": "Cc1ccc(S[C@]2(C(=O)NCCCN(C)C)CC(=O)N(Cc3cc(C(F)(F)F)cc(C(F)(F)F)c3)[C@@H]2c2ccc(CO)cc2)cc1", "z-score": "-0.0481 (inactive)"},
      {"compound": "CC1(C)[C@@H]2CC(C(O)C3C=CC4C(=O)N(c5ccccc5)C(=O)C4N3Nc3ccc([N+](=O)[O-])cc3)=C[C@H]1C2", "note": "(some centres not stated)", "z-score": "-1.2 (inactive)"},
      {"compound": "O=C1c2ccccc2[C@](Cc2ccccc2I)(C(=O)NCC(F)(F)F)[C@H](c2ccc(CO)cc2)N1Cc1ccccc1Cl", "z-score": "-0.703 (inactive)"},
      {"compound": "C=C(COC)C(=O)CC[C@@H](OC(C)=O)c1ccc(CO)o1", "z-score": "0.622 (inactive)"},
      {"compound": "COc1ccccc1CN1C(=O)c2ccccc2[C@@H](C(=O)NC2CC2)[C@@H]1c1ccc(CO)cc1", "z-score": "-0.132 (inactive)"},
      {"compound": "COc1ccc(CCNC(=O)[C@@]2(Sc3ccc(C)cc3)CC(=O)N(C(C)C)[C@@H]2c2ccc(CO)cc2I)cc1", "z-score": "-0.887 (inactive)"},
      {"compound": "CCC[C@@H]1C[C@@]1(CCC)[C@@H](NS(=O)(=O)c1cccc2cccnc12)c1ccc(Cl)cc1", "z-score": "-2.15 (inactive)"},
      {"compound": "CCCC[C@@H]1C[C@H]1[C@@H](NC(=O)c1ccccc1)c1ccc(C(=O)OC)cc1", "z-score": "-0.977 (inactive)"},
      {"compound": "[N-]=[N+]=Nc1ccccc1[C@@H]1OC(c2ccc(OCCCO)cc2)=N[C@]1(CCS(=O)(=O)c1ccccc1)C(N)=O", "z-score": "-1.12 (inactive)"},
      {"compound": "COc1cc2c(cc1O)C(C1CC1)N(Cc1sc3ccccc3c1Cl)CC2", "note": "(configuration not stated)", "z-score": "-5.05 (inactive)"},
      {"compound": "CO[C@H]1O[C@H](CO)[C@@H](OC(=O)Nc2ccccc2)[C@H](OC(=O)Nc2ccccc2)[C@@H]1OC(=O)Nc1ccccc1", "z-score": "-4.73 (inactive)"},
      {"compound": "COc1cccc(-c2cccc(=O)o2)c1", "z-score": "0.064 (inactive)"},
      {"compound": "C=CCN1C(=O)[C@@]2(CC=C)N=C(c3ccc(OCCCO)cc3)O[C@H]2c2ccccc21", "z-score": "-3.88 (inactive)"},
      {"compound": "COCCOC(=O)N1C(=O)[C@@]2(c3cc(C#CCC(C(=O)OC)C(=O)OC)ccc31)[C@H](C(=O)Nc1nc3ccccc3s1)[C@H]1C(=O)O[C@H](c3ccccc3)[C@H](c3ccccc3)N1[C@@H]2c1ccccc1OCCO", "z-score": "-3.81 (inactive)"},
      {"compound": "O=C1N[C@@H](Cc2ccccc2)C(=O)N2[C@@H]1C[C@@H](C(=O)O)[C@H]2c1cccc(OCCO)c1", "z-score": "-0.333 (inactive)"},
      {"compound": "C=CCOC(=O)[C@H]1[C@@H]2C(=O)O[C@@H](c3ccccc3)[C@@H](c3ccccc3)N2[C@@H](c2ccc(OCCOC(=O)[C@H]3C[C@H]4C(=O)N[C@@H](CCCCNC(C)=O)C(=O)N4[C@H]3c3ccc(O)cc3)cc2)[C@]12C(=O)Nc1ccc(I)cc12", "z-score": "-1.48 (inactive)"}
    ]},
    {"assay": "P. aeruginosa biofilm formation inhibitors, primary screen, PAO1 strain, BacTiter-Glo luminescence, LB-PBS (AID 1144)", "conditions": "12 h, higher = more signal", "values": [
      {"compound": "COCCOC(=O)N1C(=O)[C@@]2(c3cc(C#Cc4ccc(OC)cc4)ccc31)[C@H](c1ccc(OCCO)cc1)N1[C@H](c3ccccc3)[C@H](c3ccccc3)OC(=O)[C@H]1[C@@H]2C(=O)N1CCN(c2ncccn2)CC1", "z-score": "-0.112 (inactive)"},
      {"compound": "C[N+](C)(C)CCCCCCNC(=O)[C@@H]1C[C@@H]2C(=O)N[C@@H](Cc3ccccc3)C(=O)N2[C@@H]1c1cccc(OCCO)c1", "z-score": "-0.573 (inactive)"},
      {"compound": "CCOC(=O)C1=C[C@@H](C(C)(C)C)N(S(=O)(=O)c2ccc(C)cc2)[C@H]1c1ccc(F)cc1", "z-score": "0.673 (inactive)"},
      {"compound": "COC(=O)c1c(CC[C@@H](CO)NC(=O)NCCn2cc(C3(O)CCCC3)nn2)oc(C(C)=O)c1C(=O)OC", "z-score": "0.699 (inactive)"},
      {"compound": "NC(=O)N1C(=O)C2C(C1=O)C1C=C(c3ccc(CO)cc3)C2C(c2cccs2)N1Cc1cccc(OC(F)(F)F)c1", "note": "(configuration not stated)", "z-score": "0.945 (inactive)"},
      {"compound": "NC(=O)[C@@H]1[C@H]2C(=O)O[C@H](c3ccccc3)[C@H](c3ccccc3)N2[C@H](c2ccc(O)cc2)[C@@]12C(=O)Nc1ccccc12", "z-score": "-0.609 (inactive)"},
      {"compound": "CC(C)N1C(=O)C[C@@](C(=O)NCC(F)(F)F)(c2ccc([N+](=O)[O-])cc2)[C@H]1c1ccc(CO)cc1", "z-score": "-1.76 (inactive)"},
      {"compound": "COCCCNC(=O)[C@@]1(C)c2ccccc2C(=O)N(C(C)C)[C@H]1c1ccc(CO)cc1", "z-score": "0.0334 (inactive)"},
      {"compound": "C=C(/C(=C/C[C@H](OC(C)=O)c1ccccc1OCCO)c1cnc2ccccc2c1)C(C)C", "z-score": "0.445 (inactive)"},
      {"compound": "C=CCNC(=O)[C@@H]1[C@H]2C(=O)O[C@H](c3ccccc3)[C@H](c3ccccc3)N2[C@H](c2ccc(O)cc2)[C@@]12C(=O)N(C(=O)OCCOC)c1ccc(C#CCNC(N)=O)cc12", "z-score": "-0.298 (inactive)"},
      {"compound": "O=C(OCc1ccccc1)C1=CCC2c3[nH]c4ccccc4c3C(=O)C1N2S(=O)(=O)c1ccccc1[N+](=O)[O-]", "note": "(configuration not stated)", "z-score": "-0.00859 (inactive)"},
      {"compound": "CC(C)=CCN[C@H](CO)c1ccccc1", "z-score": "-0.0678 (inactive)"},
      {"compound": "O=C(c1ccccc1)N1Cc2ccccc2C[C@@]2(COC(c3ccc(OCCCO)cc3)=N2)C1=O", "z-score": "-0.0668 (inactive)"},
      {"compound": "COC(=O)[C@H](Cc1ccccc1)N1CC2=C[C@@H](C3CC3)n3c(=O)n(C)c(=O)n3[C@H]2[C@@H]1[C@@H](O)Cc1ccccc1", "z-score": "0.39 (inactive)"},
      {"compound": "COc1ccc(C#Cc2ccc3c(c2)[C@]2(C(=O)N3)[C@H](C(=O)NC[C@H](O)c3ccccc3)[C@H]3C(=O)O[C@H](c4ccccc4)[C@H](c4ccccc4)N3[C@@H]2c2ccc(O)cc2)cc1", "z-score": "-1.1 (inactive)"},
      {"compound": "CC(C)C(=C=CC[C@@H](O)c1ccc(OCCO)cc1)C[C@@H](O)COCc1ccccc1", "z-score": "-0.933 (inactive)"},
      {"compound": "CCCCCN1CC=CC23O[C@@H]4C=CCCOC(=O)C4[C@H]2C(=O)N(CCCCCO)[C@@H]3C1=O", "note": "(some centres not stated)", "z-score": "-0.978 (inactive)"},
      {"compound": "CN1C=C(C(=O)OCCS(C)(=O)=O)C(C(=O)OCCS(C)(=O)=O)=CC(c2ccc(CO)cc2)=CC1C1CC1", "note": "(configuration not stated)", "z-score": "0.706 (inactive)"},
      {"compound": "COc1cc(C(O)C2C=CC3C(=O)NC(=O)C3N2Nc2ccccn2)cc(OC)c1OC", "note": "(configuration not stated)", "z-score": "0.0747 (inactive)"},
      {"compound": "CN(C)CCCC[C@@H]1NC(=O)[C@H]2C[C@@H](C(=O)NCCCCCCN)[C@@H](c3ccc(O)cc3)N2C1=O", "z-score": "0.523 (inactive)"},
      {"compound": "Cc1ccc(S[C@]2(C(=O)NCCCN(C)C)CC(=O)N(Cc3cc(C(F)(F)F)cc(C(F)(F)F)c3)[C@@H]2c2ccc(CO)cc2)cc1", "z-score": "-0.617 (inactive)"},
      {"compound": "CC1(C)[C@@H]2CC(C(O)C3C=CC4C(=O)N(c5ccccc5)C(=O)C4N3Nc3ccc([N+](=O)[O-])cc3)=C[C@H]1C2", "note": "(some centres not stated)", "z-score": "-0.88 (inactive)"},
      {"compound": "O=C1c2ccccc2[C@](Cc2ccccc2I)(C(=O)NCC(F)(F)F)[C@H](c2ccc(CO)cc2)N1Cc1ccccc1Cl", "z-score": "-1.28 (inactive)"},
      {"compound": "C=C(COC)C(=O)CC[C@@H](OC(C)=O)c1ccc(CO)o1", "z-score": "-0.238 (inactive)"},
      {"compound": "COc1ccccc1CN1C(=O)c2ccccc2[C@@H](C(=O)NC2CC2)[C@@H]1c1ccc(CO)cc1", "z-score": "0.217 (inactive)"},
      {"compound": "COc1ccc(CCNC(=O)[C@@]2(Sc3ccc(C)cc3)CC(=O)N(C(C)C)[C@@H]2c2ccc(CO)cc2I)cc1", "z-score": "0.844 (inactive)"},
      {"compound": "CCC[C@@H]1C[C@@]1(CCC)[C@@H](NS(=O)(=O)c1cccc2cccnc12)c1ccc(Cl)cc1", "z-score": "-0.0939 (inactive)"},
      {"compound": "CCCC[C@@H]1C[C@H]1[C@@H](NC(=O)c1ccccc1)c1ccc(C(=O)OC)cc1", "z-score": "-0.485 (inactive)"},
      {"compound": "[N-]=[N+]=Nc1ccccc1[C@@H]1OC(c2ccc(OCCCO)cc2)=N[C@]1(CCS(=O)(=O)c1ccccc1)C(N)=O", "z-score": "0.378 (inactive)"},
      {"compound": "COc1cc2c(cc1O)C(C1CC1)N(Cc1sc3ccccc3c1Cl)CC2", "note": "(configuration not stated)", "z-score": "1.26 (inactive)"},
      {"compound": "CO[C@H]1O[C@H](CO)[C@@H](OC(=O)Nc2ccccc2)[C@H](OC(=O)Nc2ccccc2)[C@@H]1OC(=O)Nc1ccccc1", "z-score": "-0.309 (inactive)"},
      {"compound": "COc1cccc(-c2cccc(=O)o2)c1", "z-score": "0.77 (inactive)"},
      {"compound": "C=CCN1C(=O)[C@@]2(CC=C)N=C(c3ccc(OCCCO)cc3)O[C@H]2c2ccccc21", "z-score": "-0.776 (inactive)"},
      {"compound": "COCCOC(=O)N1C(=O)[C@@]2(c3cc(C#CCC(C(=O)OC)C(=O)OC)ccc31)[C@H](C(=O)Nc1nc3ccccc3s1)[C@H]1C(=O)O[C@H](c3ccccc3)[C@H](c3ccccc3)N1[C@@H]2c1ccccc1OCCO", "z-score": "-1.12 (inactive)"},
      {"compound": "O=C1N[C@@H](Cc2ccccc2)C(=O)N2[C@@H]1C[C@@H](C(=O)O)[C@H]2c1cccc(OCCO)c1", "z-score": "-0.965 (inactive)"},
      {"compound": "C=CCOC(=O)[C@H]1[C@@H]2C(=O)O[C@@H](c3ccccc3)[C@@H](c3ccccc3)N2[C@@H](c2ccc(OCCOC(=O)[C@H]3C[C@H]4C(=O)N[C@@H](CCCCNC(C)=O)C(=O)N4[C@H]3c3ccc(O)cc3)cc2)[C@]12C(=O)Nc1ccc(I)cc12", "z-score": "0.399 (inactive)"}
    ]}
  ]
}
